# ChEMBL document CHEMBL1961873, “Compounds: GSK PKIS; Assays: Nanosyn kinase panel” (2012)
# Tests used:
# [1] = target: Serine/threonine-protein kinase pim-2 (Homo sapiens) (UniProt Q9P1W9); conditions: at 1 µM;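 further: each value is a mean of the inhibition measurements against the kinase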
# [2] = target: Serine/threonine-protein kinase pim-3 (Homo sapiens) (UniProt Q86V86); conditions: at 0.1 µM
# [3] = target: Serine/threonine-protein kinase pim-3 (Homo sapiens) (UniProt Q86V86); conditions: at 1 µM
# [4] = target: T1, MAP kinase-activated protein kinase 5 (Homo sapiens) (UniProt Q8IW41); conditions: at 0.1 µM
# T1 sequence (whole entry): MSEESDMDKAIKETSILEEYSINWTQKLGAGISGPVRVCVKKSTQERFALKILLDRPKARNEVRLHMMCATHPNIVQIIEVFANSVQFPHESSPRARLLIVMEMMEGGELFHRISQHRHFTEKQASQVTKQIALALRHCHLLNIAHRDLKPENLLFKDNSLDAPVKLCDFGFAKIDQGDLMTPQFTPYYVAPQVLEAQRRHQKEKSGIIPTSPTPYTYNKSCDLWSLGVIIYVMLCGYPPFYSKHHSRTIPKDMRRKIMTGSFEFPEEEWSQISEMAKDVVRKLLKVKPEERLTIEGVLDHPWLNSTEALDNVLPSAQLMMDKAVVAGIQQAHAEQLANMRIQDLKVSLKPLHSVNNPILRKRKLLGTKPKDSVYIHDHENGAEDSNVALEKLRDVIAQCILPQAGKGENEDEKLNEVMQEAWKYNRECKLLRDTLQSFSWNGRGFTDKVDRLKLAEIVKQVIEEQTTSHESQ
# [5] = target: T1, MAP kinase-activated protein kinase 5 (Homo sapiens); conditions: at 1 µM
# [6] = target: Serine/threonine-protein kinase SIK1 (Homo sapiens) (UniProt P57059); conditions: at 0.1 µM
# Serine/threonine-protein kinase SIK1 (Homo sapiens), sequence (P57059 whole entry): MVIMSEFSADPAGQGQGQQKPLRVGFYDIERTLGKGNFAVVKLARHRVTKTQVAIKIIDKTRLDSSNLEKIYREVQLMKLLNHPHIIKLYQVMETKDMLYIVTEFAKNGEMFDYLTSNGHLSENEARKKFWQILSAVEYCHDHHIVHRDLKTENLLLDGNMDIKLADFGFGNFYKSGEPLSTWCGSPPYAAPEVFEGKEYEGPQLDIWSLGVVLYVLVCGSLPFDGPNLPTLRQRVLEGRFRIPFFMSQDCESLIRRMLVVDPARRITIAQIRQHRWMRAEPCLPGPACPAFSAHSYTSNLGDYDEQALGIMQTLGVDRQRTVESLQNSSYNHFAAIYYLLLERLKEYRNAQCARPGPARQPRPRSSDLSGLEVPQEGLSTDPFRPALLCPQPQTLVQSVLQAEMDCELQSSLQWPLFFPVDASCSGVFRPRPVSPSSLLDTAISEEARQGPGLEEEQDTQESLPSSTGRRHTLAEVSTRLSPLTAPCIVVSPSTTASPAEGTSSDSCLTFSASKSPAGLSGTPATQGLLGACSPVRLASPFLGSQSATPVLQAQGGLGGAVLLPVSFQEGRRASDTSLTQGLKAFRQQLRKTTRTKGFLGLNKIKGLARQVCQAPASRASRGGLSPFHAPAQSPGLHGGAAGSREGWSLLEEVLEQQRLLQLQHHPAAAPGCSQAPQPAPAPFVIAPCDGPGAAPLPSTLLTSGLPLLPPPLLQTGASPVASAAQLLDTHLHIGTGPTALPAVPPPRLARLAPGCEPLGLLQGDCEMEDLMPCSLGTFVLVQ
# [7] = target: Serine/threonine-protein kinase SIK1 (Homo sapiens) (UniProt P57059); conditions: at 1 µM
# [8] = target: Serine/threonine-protein kinase SIK2 (Homo sapiens) (UniProt Q9H0K1); conditions: at 0.1 µM
# Serine/threonine-protein kinase SIK2 (Homo sapiens), sequence (Q9H0K1 whole entry, looked up): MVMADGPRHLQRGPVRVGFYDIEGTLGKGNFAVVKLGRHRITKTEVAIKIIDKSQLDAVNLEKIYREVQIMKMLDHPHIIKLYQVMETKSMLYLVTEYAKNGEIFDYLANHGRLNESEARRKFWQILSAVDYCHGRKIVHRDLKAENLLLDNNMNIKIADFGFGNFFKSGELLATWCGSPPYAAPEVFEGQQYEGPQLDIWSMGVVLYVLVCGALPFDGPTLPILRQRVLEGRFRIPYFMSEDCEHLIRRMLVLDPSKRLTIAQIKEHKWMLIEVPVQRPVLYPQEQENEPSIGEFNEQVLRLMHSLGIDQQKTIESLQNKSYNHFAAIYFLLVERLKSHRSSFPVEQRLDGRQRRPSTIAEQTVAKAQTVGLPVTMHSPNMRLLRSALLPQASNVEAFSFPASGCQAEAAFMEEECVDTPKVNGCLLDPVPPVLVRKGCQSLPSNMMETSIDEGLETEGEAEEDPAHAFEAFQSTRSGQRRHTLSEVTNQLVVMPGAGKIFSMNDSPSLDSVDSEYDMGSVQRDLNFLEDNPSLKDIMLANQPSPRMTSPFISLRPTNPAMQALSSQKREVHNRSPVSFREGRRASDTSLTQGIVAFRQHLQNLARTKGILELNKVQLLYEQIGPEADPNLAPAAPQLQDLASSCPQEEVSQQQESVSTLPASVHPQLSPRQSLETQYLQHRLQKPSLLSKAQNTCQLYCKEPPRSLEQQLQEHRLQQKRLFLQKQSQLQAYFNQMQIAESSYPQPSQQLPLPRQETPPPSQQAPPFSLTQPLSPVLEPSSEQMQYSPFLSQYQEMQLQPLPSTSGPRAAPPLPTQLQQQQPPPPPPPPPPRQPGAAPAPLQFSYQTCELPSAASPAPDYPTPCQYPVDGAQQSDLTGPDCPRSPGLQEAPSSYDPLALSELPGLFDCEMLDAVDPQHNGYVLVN
# [9] = target: Serine/threonine-protein kinase SIK2 (Homo sapiens) (UniProt Q9H0K1); conditions: at 1 µM
# [10] = target: T2, Serine/threonine-protein kinase TBK1 (Homo sapiens) (UniProt Q9UHD2); conditions: at 0.1 µM
# T2 sequence (whole entry): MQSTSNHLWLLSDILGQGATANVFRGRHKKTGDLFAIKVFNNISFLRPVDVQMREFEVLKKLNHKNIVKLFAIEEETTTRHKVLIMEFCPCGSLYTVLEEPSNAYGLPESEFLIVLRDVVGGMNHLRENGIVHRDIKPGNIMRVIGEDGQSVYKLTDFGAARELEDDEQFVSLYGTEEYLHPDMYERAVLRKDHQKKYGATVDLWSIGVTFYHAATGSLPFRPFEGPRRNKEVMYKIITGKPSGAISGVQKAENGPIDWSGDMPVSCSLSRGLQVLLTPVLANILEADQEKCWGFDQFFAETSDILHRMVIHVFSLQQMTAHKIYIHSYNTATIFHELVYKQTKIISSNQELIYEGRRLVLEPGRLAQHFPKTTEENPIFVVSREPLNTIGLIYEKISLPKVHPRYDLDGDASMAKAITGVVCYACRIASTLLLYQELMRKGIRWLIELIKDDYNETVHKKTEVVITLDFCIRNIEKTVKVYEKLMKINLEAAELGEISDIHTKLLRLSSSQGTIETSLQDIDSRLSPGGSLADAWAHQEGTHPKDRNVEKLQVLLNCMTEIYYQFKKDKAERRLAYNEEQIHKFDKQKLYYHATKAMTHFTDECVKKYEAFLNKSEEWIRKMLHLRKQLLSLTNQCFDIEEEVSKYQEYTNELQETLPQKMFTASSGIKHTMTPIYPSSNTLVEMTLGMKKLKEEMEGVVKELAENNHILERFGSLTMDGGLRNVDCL
# [11] = target: T2, Serine/threonine-protein kinase TBK1 (Homo sapiens); conditions: at 1 µM
# [12] = target: T3, Testis-specific serine/threonine-protein kinase 1 (Homo sapiens) (UniProt Q9BXA7); conditions: at 0.1 µM
# T3 sequence (whole entry): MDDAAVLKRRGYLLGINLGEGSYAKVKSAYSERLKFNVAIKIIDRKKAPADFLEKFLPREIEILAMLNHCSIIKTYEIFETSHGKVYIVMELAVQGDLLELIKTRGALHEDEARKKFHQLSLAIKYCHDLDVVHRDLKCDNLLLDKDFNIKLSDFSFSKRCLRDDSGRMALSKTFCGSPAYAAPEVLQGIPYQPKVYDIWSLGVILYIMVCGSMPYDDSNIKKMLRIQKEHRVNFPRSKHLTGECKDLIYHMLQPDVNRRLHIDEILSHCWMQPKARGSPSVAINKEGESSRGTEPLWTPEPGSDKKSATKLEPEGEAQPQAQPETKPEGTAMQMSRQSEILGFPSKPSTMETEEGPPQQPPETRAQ
# [13] = target: T3, Testis-specific serine/threonine-protein kinase 1 (Homo sapiens); conditions: at 1 µM
# [14] = target: T4, Testis-specific serine/threonine-protein kinase 2 (Homo sapiens) (UniProt Q96PF2); conditions: at 0.1 µM
# T4 sequence (whole entry): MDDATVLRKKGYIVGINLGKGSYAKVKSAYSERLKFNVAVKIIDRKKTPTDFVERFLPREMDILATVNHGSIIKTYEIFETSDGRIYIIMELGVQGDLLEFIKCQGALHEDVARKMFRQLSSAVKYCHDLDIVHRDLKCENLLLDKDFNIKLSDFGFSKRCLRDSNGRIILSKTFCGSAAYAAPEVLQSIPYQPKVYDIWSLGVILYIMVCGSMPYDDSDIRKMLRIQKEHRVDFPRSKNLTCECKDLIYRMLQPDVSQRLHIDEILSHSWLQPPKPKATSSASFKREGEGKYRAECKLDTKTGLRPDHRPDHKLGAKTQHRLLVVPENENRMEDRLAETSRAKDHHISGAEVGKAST
# [15] = target: T4, Testis-specific serine/threonine-protein kinase 2 (Homo sapiens); conditions: at 1 µM
# [16] = target: Casein kinase I isoform alpha (Homo sapiens) (UniProt P48729); conditions: at 0.1 µM
# Casein kinase I isoform alpha (Homo sapiens), sequence (P48729 2-337 limits assumed): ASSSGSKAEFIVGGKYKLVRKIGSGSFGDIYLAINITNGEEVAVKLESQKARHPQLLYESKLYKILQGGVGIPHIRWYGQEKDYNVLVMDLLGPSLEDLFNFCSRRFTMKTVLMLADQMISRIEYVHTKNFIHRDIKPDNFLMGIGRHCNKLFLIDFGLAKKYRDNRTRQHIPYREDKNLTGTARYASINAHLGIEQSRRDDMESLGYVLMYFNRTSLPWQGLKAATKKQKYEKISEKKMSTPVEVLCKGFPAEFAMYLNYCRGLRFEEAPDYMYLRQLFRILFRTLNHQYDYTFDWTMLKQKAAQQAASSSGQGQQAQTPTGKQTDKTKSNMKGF
# [17] = target: Casein kinase I isoform alpha (Homo sapiens) (UniProt P48729); conditions: at 1 µM
# [18] = target: Casein kinase I isoform gamma-1 (Homo sapiens) (UniProt Q9HCP0); conditions: at 0.1 µM
# Casein kinase I isoform gamma-1 (Homo sapiens), sequence (Q9HCP0 whole entry, looked up, canonical isoform): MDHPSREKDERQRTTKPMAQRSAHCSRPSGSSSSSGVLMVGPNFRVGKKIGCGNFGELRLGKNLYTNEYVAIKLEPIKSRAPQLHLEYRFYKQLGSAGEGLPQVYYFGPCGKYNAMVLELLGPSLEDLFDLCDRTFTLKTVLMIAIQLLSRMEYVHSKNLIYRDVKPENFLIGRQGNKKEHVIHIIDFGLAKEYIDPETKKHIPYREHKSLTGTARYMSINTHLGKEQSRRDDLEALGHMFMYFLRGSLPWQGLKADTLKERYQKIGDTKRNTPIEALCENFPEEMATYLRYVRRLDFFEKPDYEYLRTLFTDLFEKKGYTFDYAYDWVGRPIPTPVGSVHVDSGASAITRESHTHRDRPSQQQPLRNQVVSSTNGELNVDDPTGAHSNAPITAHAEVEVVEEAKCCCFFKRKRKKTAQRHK
# [19] = target: Casein kinase I isoform gamma-1 (Homo sapiens) (UniProt Q9HCP0); conditions: at 1 µM
# [20] = target: Casein kinase I isoform gamma-2 (Homo sapiens) (UniProt P78368); conditions: at 0.1 µM;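 further: values are mean inhibition figures reported as part of the GSK PKIS dataset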
# Casein kinase I isoform gamma-2 (Homo sapiens), sequence (P78368 whole entry, looked up, canonical isoform): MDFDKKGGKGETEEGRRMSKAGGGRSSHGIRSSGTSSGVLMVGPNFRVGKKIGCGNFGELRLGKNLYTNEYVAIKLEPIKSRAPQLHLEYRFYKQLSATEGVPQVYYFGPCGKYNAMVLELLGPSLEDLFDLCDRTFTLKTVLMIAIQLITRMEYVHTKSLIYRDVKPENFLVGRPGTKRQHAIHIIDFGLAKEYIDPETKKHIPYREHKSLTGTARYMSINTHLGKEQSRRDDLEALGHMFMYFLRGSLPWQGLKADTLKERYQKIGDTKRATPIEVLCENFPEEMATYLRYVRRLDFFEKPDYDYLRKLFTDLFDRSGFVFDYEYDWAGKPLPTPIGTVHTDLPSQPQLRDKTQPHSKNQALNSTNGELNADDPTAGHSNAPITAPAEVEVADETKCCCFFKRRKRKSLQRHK
# Serine/threonine-protein kinase pim-2 (Homo sapiens), sequence (Q9P1W9 whole entry, looked up): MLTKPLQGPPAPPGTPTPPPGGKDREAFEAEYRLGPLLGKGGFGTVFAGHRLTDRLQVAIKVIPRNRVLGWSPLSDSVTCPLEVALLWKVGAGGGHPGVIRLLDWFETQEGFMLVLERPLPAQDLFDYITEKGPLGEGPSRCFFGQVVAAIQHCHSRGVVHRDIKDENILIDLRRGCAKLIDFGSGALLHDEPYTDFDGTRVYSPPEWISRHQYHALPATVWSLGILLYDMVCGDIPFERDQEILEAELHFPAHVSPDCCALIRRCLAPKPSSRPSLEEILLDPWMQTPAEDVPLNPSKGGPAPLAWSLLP
SMILES,inhibition [1] [%],inhibition [2] [%],inhibition [3] [%],inhibition [4] [%],inhibition [5] [%],inhibition [6] [%],inhibition [7] [%],inhibition [8] [%],inhibition [9] [%],inhibition [10] [%],inhibition [11] [%],inhibition [12] [%],inhibition [13] [%],inhibition [14] [%],inhibition [15] [%],inhibition [16] [%],inhibition [17] [%],inhibition [18] [%],inhibition [19] [%],inhibition [20] [%]
CS(=O)(=O)CCNCc1ccc(-c2ccc3ncnc(Nc4ccc(OCc5ccccc5)cc4)c3c2)o1,0.74,0.79,1.6,1.45,1.42,4.11,9.04,3.65,6.41,3.64,3.03,3.31,4.28,5.73,2.17,4.49,1.55,2.67,3.35,2.72
Cn1c(-c2nonc2N)nc2cnccc21,1.87,-0.24,7.16,1.23,0.93,4.82,8.47,5.17,-0.26,1.34,7.42,3.15,3.81,2.01,0.12,3.34,6.21,2.61,2.68,2.2
OCCCNc1nccc(-c2c(-c3ccc(F)cc3)nn3cc(C(F)(F)F)ccc23)n1,-0.96,-0.81,-0.18,-0.21,-1.07,5.25,6.5,7.07,16.9,2.49,5.25,1.75,-0.99,1.56,-2.79,8.54,28.7,1.82,4.37,0.31
NS(=O)(=O)c1ccc(N/N=C2\C(=O)Nc3cccc(CCc4ccncc4)c32)cc1,0.64,0.22,0.75,0.36,0.28,1.17,2.64,2.91,-0.94,1.99,4.17,2.49,1.9,0.54,1.32,1.84,-0.19,0.44,0.85,0.15
NS(=O)(=O)c1cccc(N/C=C2\C(=O)Nc3ccccc32)c1,0.69,-0.71,-2.38,1.17,1.53,5.29,10.8,-0.72,11.3,3.79,14.4,4.45,4.78,1.7,1.39,8.16,21.6,4.71,10.6,3.71
CS(=O)(=O)CCNCc1ccc(-c2ccc3ncnc(Nc4ccc(OCc5cccc(C(F)(F)F)c5)cc4)c3c2)o1,-0.48,1.17,4.36,1.34,1.44,1.69,7.19,6.4,8,3.15,6.44,5.83,4.35,2.31,2.41,5.05,6.4,3.46,4.57,3.14
CN1CCC(n2cnc(-c3ccc(F)cc3)c2-c2ccnc(NCCO)n2)CC1,2.65,1.55,5.22,1.7,4.06,2.04,6.87,4.44,16.6,-0.04,7.57,4.44,6.56,3.07,4.33,37,73.4,4.15,8.74,2.94
COc1cc(N2CCN(C(C)C)CC2)ccc1Nc1nc(Nc2cccc(F)c2C(=O)O)c2cc[nH]c2n1,0.53,1,5.92,1.35,2.28,2.77,7.48,5.27,4.22,4.45,6.19,21.1,70.9,9.88,49.2,6.82,7.9,3.56,5.73,2.68
CNC(=O)c1sc(-n2cnc3cc(OC)c(OC)cc32)cc1OCc1ccccc1C(F)(F)F,0.56,-0.77,-0.33,1.17,1.03,5.73,11.3,7.24,8.75,1.68,4.39,1.24,1.63,1.51,1.01,0.44,2.65,3.33,3.86,3.4
O=C(O[C@H]1CN[C@H](C#Cc2cc3ncnc(Nc4ccc5c(cnn5Cc5ccccc5)c4)c3s2)C1)N1CCOCC1,-0.51,-0.77,-0.59,-0.48,-1.44,-1.61,-0.04,-3.57,1.23,-0.69,1.41,0.75,-0.13,-0.69,-1.3,-2.11,0.76,-0.81,0.82,-0.61
CCS(=O)(=O)c1ccc(OC)c(Nc2ncc(-c3cccc(F)c3)o2)c1,0.08,0.31,3.65,2.11,2.01,7.36,29.4,8.6,36.7,5.98,11.5,6.42,5.86,3.41,3.46,5.47,7.11,4.64,5.04,3.91
COc1cc(Nc2ncc(-c3ccccc3)o2)cc(OC)c1,0.6,0.03,-0.34,1.24,2.34,6.1,20.6,7.38,33.8,2.71,4.2,4.25,4.53,2.32,2.49,4.52,3.47,4.39,4.78,4.11
Cc1ccc(-c2cc3c(NC(=O)C4CC4)ncnc3o2)cc1,1.12,-0.12,4.13,0.83,0.27,6.5,7.93,-1.22,3.33,3.64,10.1,3.8,4.18,1.75,0.28,4.85,5.25,3.74,4.78,2.32
CNC(=O)c1ncccc1Nc1nc(Nc2cc3c(cc2OC)CCCN3C(=O)CN(C)C)nc2[nH]ccc12,5.43,2.42,22.6,0.95,0.65,4.63,6.54,3.05,0.1,5.66,26.1,85.5,93.9,31,73.2,1.15,6.71,4.96,8.09,2.28
